By inhibition is commonly meant the drop in the measured response relative to a control, in per cent.

Screen size: about 200,000 compounds; about 520 (0.26%) were called active.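 Rule for the calls: active = tissue-nonspecific alkaline phosphatase inhibition above about 50% at 20 µM in the single-dose screen (limit read from the data); inactive = the rest.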 The list comes from a sample in which actives are over-represented; it also holds similar structures and randomly drawn compounds.

Chain of Alkaline phosphatase, tissue-nonspecific isozyme (Homo sapiens) (P05186 whole entry, looked up): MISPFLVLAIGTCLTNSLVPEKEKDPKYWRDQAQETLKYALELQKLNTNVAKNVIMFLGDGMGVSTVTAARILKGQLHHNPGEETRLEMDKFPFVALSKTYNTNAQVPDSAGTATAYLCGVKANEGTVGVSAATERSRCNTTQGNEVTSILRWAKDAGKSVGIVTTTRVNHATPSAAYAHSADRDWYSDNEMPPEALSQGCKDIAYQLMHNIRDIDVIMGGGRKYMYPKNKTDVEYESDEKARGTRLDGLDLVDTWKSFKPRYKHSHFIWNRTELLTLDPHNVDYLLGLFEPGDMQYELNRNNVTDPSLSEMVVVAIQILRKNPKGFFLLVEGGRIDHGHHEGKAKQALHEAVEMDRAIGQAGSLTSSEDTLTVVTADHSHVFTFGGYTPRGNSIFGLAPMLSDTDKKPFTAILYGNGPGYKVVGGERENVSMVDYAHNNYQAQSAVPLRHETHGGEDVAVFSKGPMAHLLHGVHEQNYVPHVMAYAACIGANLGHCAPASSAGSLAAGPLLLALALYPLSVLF

The assay concerns the target Alkaline phosphatase, tissue-nonspecific isozyme (Homo sapiens) (UniProt P05186). Nature of the assay: human TNAP enzyme inhibitors, primary screen, biochemical, luminescent, no phosphate acceptor, uHTS (AID 1012).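 Note: 0% = DMSO negative control and 100% = EDTA positive control.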 The conditions noted are these: purified TNAP, CDP-star luminescence, 30 min; at 20 µM; hits give high values.
In the case of `Cc1cccc(NC(=S)NCCc2ccc(F)cc2)c1C`, the inhibition was -8.2% (inactive).

As for `CC1CCN(CC(=O)c2c[nH]c3ccccc23)CC1`, the inhibition is -9.1% (inactive).

With `CCCCNC(=O)N1CCN(S(C)(=O)=O)CC1`, the inhibition is -6.4% (inactive).

Consider `CCOCCCN(C(=O)Cn1nnc(-c2ccc(OC)c(OC)c2)n1)C(CC)C(=O)NC1CCCC1` (stereo not drawn), for which the inhibition is -11.1% (inactive).

For the compound `CC(=O)Nc1ccc(C(=O)CSc2nc3ccc(C)cc3[nH]2)cc1`, the inhibition is -33.5% (inactive).

With `O=C(Cn1c(N2CCN(C/C=C/c3ccccc3)CC2)nc2ccccc21)c1ccccc1`, the inhibition is 5.4% (inactive).

For the compound `O=S(=O)(NCCc1ccncc1)c1ccccc1`, the inhibition was -12% (inactive).

Turning to `C=CCNC(=O)COC(=O)CNC(=O)c1cc(Cl)cc([N+](=O)[O-])c1`, the inhibition is 6.8% (inactive).

In the case of `Cc1ccc(NC(=O)c2sccc2C)cc1[N+](=O)[O-]`, the inhibition is -4.3% (inactive).

For the compound `CCCc1nc(SCC(=O)Nc2ccc(S(=O)(=O)N(C)C)cc2)c2ccccc2n1`, the inhibition is 17.6% (inactive).

As for `O=C(O)C1C2C=CC(O2)C1C(=O)NCCc1cccc(Cl)c1` (stereo not drawn), the inhibition was -9.5% (inactive).

Consider `Cc1[nH][nH]c(=O)c1C(c1ccc(-c2ccc(Cl)cc2)o1)c1c(C)[nH][nH]c1=O`, for which the inhibition is -57.7% (inactive).

For `COc1ccc(-c2[nH]ncc2CN(C)Cc2cc(C)[nH]n2)c(F)c1`, the inhibition is 46.2% (inactive).

Consider `COc1ccccc1Oc1nc(-c2cccnc2)nc2ccccc12`, for which the inhibition is -4.1% (inactive).

On to `O=C(Nc1ccccc1C(=O)N1CCOCC1)c1ccc(CSc2ccccc2)cc1`, for which the inhibition was -8.4% (inactive).

With `O=C(O)CCn1c(SCc2cc(=O)n3ccccc3n2)nc2ccsc2c1=O`, the inhibition is -2.2% (inactive).

For `CCOc1ccc(C(c2c(C)[nH][nH]c2=O)c2c(C)[nH][nH]c2=O)cc1OCC`, the inhibition was 58.2% (active).

With `COc1ccc(NS(=O)(=O)c2cc(NC(=O)/C=C/c3cc(OC)c(OC)c(OC)c3)ccc2N2CCCCC2)cc1`, the inhibition is -3.9% (inactive).

Turning to `CC(=O)c1cnc(-c2ccccc2)s1`, the inhibition is -4% (inactive).

`Cc1[nH][nH]c(=O)c1C(c1ccc2c(c1)OCO2)c1c(C)[nH][nH]c1=O`: the inhibition is 45.5% (inactive).

As for `Cc1ccc(NC(=O)COC(=O)CCc2nc3ccccc3n2-c2ccccc2)c(C)c1`, the inhibition was -12.9% (inactive).

`N=c1c2c3c(sc2ncn1N)CCCC3`: the inhibition was -4.9% (inactive).

`CCS(=O)(=O)n1nc(-c2ccccc2)nc1SCc1ccccc1`: the inhibition was 61.1% (active).

For the compound `Clc1ccc(-c2cc(C3CCNCC3)[nH]n2)c(Cl)c1`, the inhibition was 80.1% (active).

Take `CCC(C(=O)Nc1ccc2c(c1)OCCO2)c1ccccc1` (stereo not drawn): the inhibition is -22.2% (inactive).

Regarding `CN(C)C(=O)c1nc2ccc(Cl)cn2c1CN1CCN(c2ncccn2)CC1`, the inhibition was -12.2% (inactive).

`CCn1c(SCc2ccccc2)nc2c(c1=O)SCC2`: the inhibition is -14% (inactive).

As to `C=CCN(Cc1nc(-c2cc(OC)c3c(c2)OCO3)oc1C)C1CCS(=O)(=O)C1` (stereo not drawn), the inhibition is -9.3% (inactive).

As for `Cc1cc(=O)oc(C)c1C(=O)NCCN(C)Cc1ccccc1`, the inhibition is -6.1% (inactive).

In the case of `CC(=O)NCC(=O)N1CCCC(C(=O)c2ccc3c4c(cccc24)CC3)C1` (stereo not drawn), the inhibition was -8.9% (inactive).

Turning to `O=C(C(=O)N1CCc2ccccc2C1)c1c[nH]c2ccccc12`, the inhibition is 61% (active).

For the compound `Cc1cc(OCC(=O)NC2CCN(C)CC2)ccc1[N+](=O)[O-]`, the inhibition is -25.3% (inactive).

For the compound `COc1ccc(N2C(=O)C(O)C2c2ccc(C)cc2)cc1` (stereo not drawn), the inhibition is -8.2% (inactive).

Take `CCCCC(CC(C)O)c1n[nH]c(=S)n1-c1ccccc1` (stereo not drawn): the inhibition is -23.2% (inactive).

On to `CN(C)C=NC(=O)c1cccn1-c1ncc(C(F)(F)F)cc1Cl`, for which the inhibition was -14% (inactive).

Regarding `COc1ccccc1NC(=O)C1=C(C)Nc2nc3ccccc3n2C1c1cccs1` (stereo not drawn), the inhibition was -6.2% (inactive).

Regarding `COc1cccc(N(C(=O)C2COc3ccccc3O2)C(C(=O)NC2CCCCC2)c2ccc(O)cc2)c1` (stereo not drawn), the inhibition is 0.9% (inactive).

Consider `COc1ccc(C/C(N)=N/OC(=O)c2ccco2)cc1OC`, for which the inhibition is -7.5% (inactive).

Regarding `CNc1ccc(SC#N)cc1`, the inhibition was -10.5% (inactive).

As for `CN(CCc1cn[nH]c1)C(=O)CC1C(=O)NCCN1Cc1cccc(Oc2ccccc2)c1` (stereo not drawn), the inhibition was -9.2% (inactive).

Turning to `Cc1n[nH]c(C)c1S(=O)(=O)N1CCCC(C(=O)NCC2COc3ccccc3O2)C1` (stereo not drawn), the inhibition is 51.6% (active).

Turning to `O=C1CSC(c2ccccc2)N1c1nc(-c2ccc(Cl)cc2Cl)cs1` (stereo not drawn), the inhibition is -10% (inactive).

`COc1cccc(NC(=O)CS(=O)(=O)c2cn(CC(=O)N3CCOCC3)c3ccccc23)c1`: the inhibition was -14.3% (inactive).

Take `CCS(=O)(=O)n1nc(-c2ccc(OC)cc2)nc1SC`: the inhibition is 66% (active).

For the compound `CC(C)(C)C1CCC(=NNC(=O)c2cc(-c3ccccc3)n[nH]2)CC1` (stereo not drawn), the inhibition was 62.6% (active).

For the compound `COCCNC(=O)NC(=O)COC(=O)C1(c2ccc(Cl)cc2)CC1`, the inhibition is -9.9% (inactive).

As to `CC(C)C(=O)Nc1ccc2c3c(cccc13)CC2`, the inhibition was -18% (inactive).

With `CCOc1ccccc1N1CCN(C(=O)COc2ccc3c(C)cc(=O)oc3c2)CC1`, the inhibition is -11% (inactive).

`COc1ccccc1Cn1c(C)nnc1-c1cnn(C)c1N`: the inhibition is -14% (inactive).

Consider `O=C(C(=O)N1CCc2ccccc2C1)N1CCc2ccccc2C1`, for which the inhibition was -5.7% (inactive).

`COc1ccccc1-c1nc(SC)n[nH]1`: the inhibition was 63.7% (active).

Regarding `COc1ccc(N2CCN(c3ccc([N+](=O)[O-])nc3)CC2)cc1`, the inhibition was -7.2% (inactive).

Take `COCC(=O)Nc1cc(C(=O)OC)cc(C(=O)OC)c1`: the inhibition was -4.5% (inactive).

On to `CC(C)(C)C(=O)N1CCC[C@@]1(CO)C(=O)O`, for which the inhibition was -10.8% (inactive).

In the case of `Cc1ccc(NC(=O)CN2CCCCC2)c2c1CC(C)(C)O2`, the inhibition is -3% (inactive).

On to `CCN(c1ccccc1)S(=O)(=O)c1ccc2[nH]c(=O)[nH]c2c1`, for which the inhibition is 64.9% (active).

Regarding `CC(C)CCC(C)NC(=O)c1ccc2nccnc2c1` (stereo not drawn), the inhibition is -12.5% (inactive).

On to `NS(=O)(=O)c1ccc(CNC(=O)c2ccc(Cl)cc2[N+](=O)[O-])cc1`, for which the inhibition was -22.8% (inactive).

Consider `COC(=O)/C(=C1\Oc2ccc(C(C)(C)C)cc2S1)C(F)(F)F`, for which the inhibition is 0.6% (inactive).

In the case of `S=c1[nH]nc(-c2cccs2)n1/N=C/c1cccs1`, the inhibition was 36.2% (inactive).

Turning to `COc1ccc(N2C(=O)CNC2=S)cc1`, the inhibition is -13.2% (inactive).

Regarding `COc1cc2[nH]c(=O)n(Cc3ccc(C(=O)NC4CCN(Cc5ccccc5)CC4)cc3)c(=O)c2cc1OC`, the inhibition was 1.5% (inactive).

Take `CC(=O)NC(=S)NNC(=O)c1ccc(Br)cc1`: the inhibition was -155% (inactive).

Regarding `CCN(CCn1cccn1)Cc1cn[nH]c1-c1ccc(OC)cc1F`, the inhibition was 58.9% (active).

For `COCc1[nH]nc2c1C(C1C=CCCC1)C(C#N)=C(N)O2` (stereo not drawn), the inhibition is 14.2% (inactive).

For the compound `CC(NC(=O)C(=O)NN=C1CCC(C(C)(C)C)CC1)c1ccccc1` (stereo not drawn), the inhibition was -15% (inactive).

As for `CCCc1[nH]nc2c1C(C1CC=CCC1)C(C#N)=C(N)O2` (stereo not drawn), the inhibition was 50.5% (active).

Take `COc1ccc(-n2c(SC)nc(O)cc2=O)cc1`: the inhibition is -11.9% (inactive).

Regarding `CCOC(=O)C1(CCOC)CCN(Cc2ccc(C(=O)OC)cc2)CC1`, the inhibition was -7% (inactive).

With `CCCCOc1ccc(N(CC(=O)NC(C)C)C(=O)CCC(=O)Nc2ccccn2)cc1`, the inhibition was -3.6% (inactive).

As to `O=C(CN1CCSCC1)N/N=C/c1ccc(Cl)cc1`, the inhibition is -4.4% (inactive).

For `COc1cc(CNc2ncn[nH]2)ccc1OCc1ccccc1C`, the inhibition is -67% (inactive).

As to `O=C(CO/N=C/c1ccc(OC(F)F)cc1)NCc1ccc(F)cc1`, the inhibition is 2.4% (inactive).

For the compound `O=C(CSC1=Nc2ccccc2C2=NC(CC(=O)NCc3ccco3)C(=O)N12)NCc1ccco1` (stereo not drawn), the inhibition was -27.8% (inactive).

As for `CCOC(=O)C1=C(C)Nc2nc3ccccc3n2C1c1cccs1` (stereo not drawn), the inhibition is 57.2% (active).

For the compound `CC(C)Cc1nn2c(=O)cc(O)nc2s1`, the inhibition was -13.8% (inactive).

Take `CCc1[nH]nc(C(=O)N2CCCC(CNS(=O)(=O)c3cccs3)C2)c1C` (stereo not drawn): the inhibition is 61.5% (active).

On to `COC(=O)C1=CN(Cc2ccc(OC)c(OC)c2)C=C(C(=O)OC)C1c1cccs1`, for which the inhibition was -7.4% (inactive).

For the compound `Nc1ncnc(Nc2cccc(Cl)c2Cl)n1`, the inhibition was -2.3% (inactive).

`O=C(Cn1c2[n+](c3ccc(C(F)(F)F)cc31)CCCCC2)Nc1c(F)cccc1F`: the inhibition is -6.3% (inactive).

Take `Cc1ccc(C(=O)NC(=S)Nc2ccc3[nH]c(=O)[nH]c3c2)cc1C`: the inhibition is -9.4% (inactive).

Take `Cc1ccc(S(=O)(=O)N2CCN(C(=O)c3cccs3)CC2)cc1`: the inhibition was -7.6% (inactive).

On to `CN(C)C(CNC(=O)c1ccc(S(=O)(=O)NCc2ccco2)cc1)c1ccccc1` (stereo not drawn), for which the inhibition is 7.7% (inactive).

Consider `COc1ccc(NC(=O)c2cc3nc(-c4ccccc4)cc(C)n3n2)cc1OC`, for which the inhibition is -14.7% (inactive).

As to `CC1=CC2=NC(=O)CC(C)(C(=O)N(CC(=O)NC(C)(C)C)Cc3ccccc3)N2C=C1` (stereo not drawn), the inhibition was -13% (inactive).

With `O=C(/C=C/c1ccc(F)cc1)Nc1cccc(S(=O)(=O)Nc2cccc(C(F)(F)F)c2)c1`, the inhibition was -9.4% (inactive).

For the compound `Cc1ccc(/C=N\n2c(-c3ccccc3)n[nH]c2=S)s1`, the inhibition is 29% (inactive).

For the compound `O=C(OCc1nc2ccccc2[nH]1)C1CCCCC1`, the inhibition is -36% (inactive).

With `COCCCN(C(=S)Nc1c(C)cc(C)cc1C)C(C)c1ccncc1` (stereo not drawn), the inhibition was -17.6% (inactive).

For `CCCc1[nH]nc2c1C(c1ccc(Br)s1)C(C#N)=C(N)O2` (stereo not drawn), the inhibition is 1.9% (inactive).

For the compound `CC(O)CNCCOc1cccc(Oc2ccccc2)c1` (stereo not drawn), the inhibition is -10.9% (inactive).

Turning to `CCC(=O)Nc1cc(C(F)(F)F)ccc1N1CCCC1`, the inhibition was -1.6% (inactive).

For `CCOC(=O)C1=C(C)NC(=S)NC1c1cccs1` (stereo not drawn), the inhibition was -12.7% (inactive).

For the origin of these results see PubChem BioAssay AID1012 (Sanford-Burnham Center for Chemical Genomics, 2008).
